Some test systems named below: NCI-H23 lung; NCI-H226 lung; NCI-H322M lung; HOP-62 NSCLC; HOP-92 NSCLC; NCI-H522 lung; A549/ATCC NSCLC; 786-0 renal; COLO 205 colon; DU-145 prostate; K-562 leukemia; MALME-3M melanoma; RXF 393 renal; SF-268 CNS; SF-295 CNS; SF-539 CNS; UACC-257 melanoma; M14 melanoma; MDA-MB-231 breast; NCI-H460 lung.
Common to all, as to assay: NCI-60 one-dose screen, 48 h (100 = growth as untreated, 0 = no growth, -100 = all killed)
Common to all, as to details: 10 µM unless noted

The structures appear in SMILES notation. Compounds without any hit were thinned out: in the full panel of roughly 83,000, 20% have a hit.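 Testing used 96-well plates and a 48-hour single-concentration exposure. Example: -40 means 40% of the starting cells died.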 Unmarked numbers belong to inactive results. The source made the active and inactive calls. Rule for the calls: active = growth percent below 10; inactive = the rest.

Regarding `CC1=C(C(=O)OCc2ccccc2)C(c2c(O)cc(O)cc2O)n2c(nc3ccccc32)N1` (stereo not given), the growth was 65.9% with NCI-H23 lung; 62.2% with NCI-H226 lung; 94.1% in the assay with NCI-H322M lung; 47.8% in the assay with HOP-62 NSCLC; 83.1% in the assay with HOP-92 NSCLC; 1.19% (active) in the assay on NCI-H522 lung. Also, the growth in the assay on A549/ATCC NSCLC is 56.7%; with 786-0 renal, 49.4%; with COLO 205 colon it was 63.5%; in the assay on DU-145 prostate it was 82.3%; in the assay on K-562 leukemia, 17.4%; in the assay with MALME-3M melanoma, 52.7%. The growth with RXF 393 renal was 25.5%; with SF-268 CNS, 52.7%; in the assay on SF-295 CNS, 25.4%; in the assay with SF-539 CNS it was 16.8%; in the assay on UACC-257 melanoma, 47.9%; in the assay on M14 melanoma, 41.7%.

For `COc1ccc2c(c1)C(=N/N=C(\C)c1ccc(OC)c(S(N)(=O)=O)c1)C(=O)N2`, the growth with NCI-H23 lung is 94.1%; in the assay on NCI-H226 lung it was 89.3%; in the assay on NCI-H322M lung, 94%; in the assay on HOP-62 NSCLC it was 89.1%; in the assay with HOP-92 NSCLC, 79%; in the assay with NCI-H522 lung it was 84%. Besides, the growth in the assay on A549/ATCC NSCLC is 94%; in the assay on 786-0 renal it was 97.9%; with COLO 205 colon, 98.7%; in the assay with DU-145 prostate, 105%; in the assay on K-562 leukemia, 103%; in the assay on MALME-3M melanoma, 93.7%. Also, the growth was 75.1% in the assay with MDA-MB-231 breast; 80.4% with RXF 393 renal; 97.5% in the assay with SF-268 CNS; 86.4% with SF-295 CNS; 86.8% in the assay on SF-539 CNS; 96.7% with UACC-257 melanoma. Further, the growth in the assay on M14 melanoma is 92.4%.

For the compound `Cc1ccc(/C=C/c2n(Cc3ccc4ccccc4c3)c3ccccc3[n+]2Cc2ccc3ccccc3c2)cc1`, the growth with NCI-H23 lung is -92.4% (active); in the assay with NCI-H226 lung, -27.4% (active); in the assay with NCI-H322M lung, -98.4% (active); in the assay with HOP-62 NSCLC, -58.2% (active); with NCI-H460 lung it was -77.4% (active); in the assay with NCI-H522 lung, -82.5% (active). Moreover, the growth in the assay on A549/ATCC NSCLC is -53.4% (active); in the assay with 786-0 renal, -51.6% (active); with COLO 205 colon, -64.8% (active); with DU-145 prostate, -90.1% (active); in the assay with K-562 leukemia it was -25.6% (active); with MALME-3M melanoma, -90.2% (active). Besides, the growth was -47.3% (active) in the assay with MDA-MB-231 breast; -65.1% (active) in the assay on SF-268 CNS; -98.5% (active) in the assay on SF-295 CNS; -96.5% (active) with SF-539 CNS; -71.5% (active) in the assay on UACC-257 melanoma; -74.1% (active) in the assay on M14 melanoma.

Regarding `CC(=O)Nc1cccc(Nc2nc(NCc3ccccc3)c3ccccc3n2)c1`, the growth in the assay on NCI-H23 lung was -86.3% (active); in the assay on NCI-H226 lung, -84.3% (active); in the assay with NCI-H322M lung, -97.2% (active); in the assay with HOP-62 NSCLC it was -90.8% (active); with HOP-92 NSCLC it was -83.5% (active); in the assay on NCI-H522 lung it was -83.8% (active). Further, the growth in the assay with A549/ATCC NSCLC is -69% (active); in the assay with 786-0 renal, -89.1% (active); in the assay on COLO 205 colon, -93.9% (active); with DU-145 prostate it was -93.7% (active); in the assay on K-562 leukemia, -59% (active); in the assay on MALME-3M melanoma it was -94.2% (active). Also, the growth is -95.2% (active) in the assay on RXF 393 renal; -72.8% (active) in the assay on SF-268 CNS; -98.9% (active) in the assay with SF-295 CNS; -98% (active) with SF-539 CNS; -83.6% (active) in the assay on UACC-257 melanoma; -86.5% (active) in the assay with M14 melanoma.

Turning to `Cn1cc(-c2cc3nc(-c4cn(C)c5ncc(Br)cc45)cc(N)n3n2)c2cc(Cl)ccc21`, the growth in the assay with NCI-H23 lung was -77% (active); with NCI-H226 lung, -40.8% (active); with NCI-H322M lung, -73.1% (active); with HOP-62 NSCLC, -78.1% (active); in the assay on NCI-H460 lung, -69.9% (active); in the assay with NCI-H522 lung it was -79.8% (active). Besides, the growth was -75.2% (active) in the assay on A549/ATCC NSCLC; -65.3% (active) with 786-0 renal; -77.6% (active) in the assay with COLO 205 colon; -58.3% (active) in the assay on DU-145 prostate; -29.2% (active) in the assay on K-562 leukemia; -91.9% (active) in the assay on MALME-3M melanoma. In addition, the growth was -85.5% (active) with MDA-MB-231 breast; -64.4% (active) in the assay with RXF 393 renal; 20.1% in the assay on SF-268 CNS; -72.5% (active) in the assay with SF-295 CNS; -96.9% (active) in the assay with SF-539 CNS; -82.7% (active) with UACC-257 melanoma. Besides, in the assay on M14 melanoma, the growth was -86.8% (active).

For `CC(C)c1ccc2c(N)c(C(=O)Nc3ccc(C(F)(F)F)cn3)sc2n1`, the growth was 43.5% with NCI-H23 lung; 22.9% in the assay on NCI-H226 lung; 86.3% with NCI-H322M lung; 57.7% in the assay on HOP-62 NSCLC; 65.1% in the assay with HOP-92 NSCLC; 63.2% in the assay with NCI-H522 lung. The growth in the assay on A549/ATCC NSCLC was 66.9%; in the assay on 786-0 renal, 64.3%; in the assay on COLO 205 colon it was 93.1%; in the assay with DU-145 prostate, 63.8%; in the assay on K-562 leukemia, 33.1%; in the assay with MALME-3M melanoma, 63%. Further, the growth was 74.5% in the assay on RXF 393 renal; 91.8% in the assay with SF-268 CNS; 34.3% in the assay on SF-295 CNS; 88% with SF-539 CNS; 60% in the assay with UACC-257 melanoma; 50.5% in the assay on M14 melanoma.
